Screening results as filed in PubChem BioAssay.
Giardia killer: kills Giardia lamblia. Giardia lamblia trophozoite viability. activity change, % at 7.66 µM, hits read low. actives 0.15% (n = 340,000). AID 540267; in the data active = activity change below about -80%; inconclusive = between about -30% and that limit;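 also: parasites exposed to compound for two days anaerobically before the ATP read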
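Trophozoite viability was measured as ATP-dependent luminescence, read 15-30 min after reagent addition. Before that, parasites at 100 cells/well were exposed to compounds for 48 h, anaerobically, at 37 deg C.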
RORg inh: ROR gamma (mouse) transcription inhibition. P51450. Drosophila S2 Gal4-RORgamma UAS-luciferase reporter, 20 h. Potency, µM (titrated, usually from 53.6 µM), hits mostly inhibitors. actives 5.4% (n = 310,000). AID 2551; also: nearly all actives have a fitted effect of over 60% in size
Target sequence (P51450 whole entry, looked up, the tested form may be a part): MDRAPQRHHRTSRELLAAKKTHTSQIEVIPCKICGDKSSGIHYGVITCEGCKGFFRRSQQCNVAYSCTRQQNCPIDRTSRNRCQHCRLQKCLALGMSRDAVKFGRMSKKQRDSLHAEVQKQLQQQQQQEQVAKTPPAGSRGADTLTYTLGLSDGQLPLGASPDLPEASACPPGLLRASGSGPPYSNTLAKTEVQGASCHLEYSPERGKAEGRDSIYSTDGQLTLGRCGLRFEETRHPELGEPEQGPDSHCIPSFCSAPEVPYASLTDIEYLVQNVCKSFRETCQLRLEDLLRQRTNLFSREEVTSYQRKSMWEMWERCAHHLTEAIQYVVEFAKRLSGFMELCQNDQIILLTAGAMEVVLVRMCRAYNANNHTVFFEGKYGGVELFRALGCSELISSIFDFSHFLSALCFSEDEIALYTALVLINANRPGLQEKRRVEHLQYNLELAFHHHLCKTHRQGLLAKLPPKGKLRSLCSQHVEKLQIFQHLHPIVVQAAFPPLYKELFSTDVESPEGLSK
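Luciferase reporter read in Schneider cells carrying Gal4-RORγ (mouse) and UAS-Photinus luciferase; cells given compound 1 h before 700 uM copper sulfate induction, then incubated 20 h at ambient temperature.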
SW480 rerep: induces DNA re-replication in SW480 colon adenocarcinoma cells; SW480 DNA re-replication, Hoechst DNA content imaging, 48 h; Potency, µM (highest dose often 46.1 µM), actives largely listed as activators; actives 1.8% (n = 340,000); also: nearly all actives have a fitted effect of over 55% in size
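SW480 cells exposed to compounds for 48 hr at 37 C, 5% CO2, then Hoechst-stained 40 min. Nuclear DNA content imaged by fluorescence scanning (405 nm excitation, 500-530 nm emission); re-replication scored as increased high-intensity nuclei.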
Gal4-VP16 FLuc: counter-screen for ROR gamma inhibitors: Gal4-VP16 reporter. Potency, µM (series often up to 53.6 µM), most hits filed as inhibitors. AID 2546. actives 3.5% (n = 310,000). Drosophila S2 Gal4-VP16 UAS-luciferase, luminescence, 20 h;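 also: Gal4-VP16 expression switched on by copper sulfate through the metallothionein promoter; nearly all actives have a fitted effect of over 50% in size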
MCF10A rereplic: DNA re-replication induction in MCF 10a cells | Potency, µM (series often up to 46.1 µM), actives largely listed as activators | MCF 10A DNA re-replication, Hoechst nuclear intensity, 48 h | actives 2.9% (n = 350,000); also: nearly all actives have a fitted effect of over 50% in size
BCR signal inh: inhibitors of chronic active B-cell receptor signaling. actives 0.05% (n = 340,000). Potency, µM (titrated, usually from 46.1 µM), hits mostly inhibitors. ABC-DLBCL IkBa-CBG/CBR reporter, luminescence ratio, 4 h. AID 493014; active = well fitted inhibition curve with a large enough effect in the signal ratio, with a control signal flat, not every such curve was filed as active; inconclusive = small, poorly fitted or top-dose-only effect, or effect the other way, or a change in a side signal; the % refers to the signal ratio
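TMD8 human ABC-DLBCL cells with doxycycline-inducible IκBα–green luciferase fusion and unfused red luciferase, in 0.5% FBS medium; compounds up to 46 uM, 4 h at 37C. Green/red luminescence ratio, filter-overlap corrected, fitted to concentration-response curves.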
A number is an active result; n = inactive; u = inconclusive; x = not tested or not shown; [ ] = another dose, or the depositor's remark. An excerpt weighted towards active compounds, which were near 8.3% of everything screened. Unless noted, calls follow the shape of the dose curve; as a rule, active = well fitted curve in the direction sought with a large enough effect; inconclusive = small, poorly fitted or top-dose-only effect, or another doubt; inactive = no such curve, though single readings can be large; an effect the other way counts as inactive or inconclusive.

SMILES	Giardia killer	RORg inh	SW480 rerep	Gal4-VP16 FLuc	MCF10A rereplic	BCR signal inh
CC(C)Cn1c(CCCNC(=O)c2ccc(F)cc2)nc2ccccc21	n	n	n	n	n	n
COCCCNc1nc2c(-c3ccc(Cl)cc3)nnn2c2ccccc12	u	n	n	n	u	n
OC1(C#Cc2c(-c3ccsc3)oc3ccc(N4CCOCC4)cc23)CCCCC1	n	x	u	x	u	x
Cc1cccn2cc(CCNS(=O)(=O)c3cccs3)nc12	n	n	u	n	n	n
Cc1ccc(C2N(C)c3ccccc3-c3nc4ccccc4n32)o1 (centres undefined)	n	10µM	u	n	u	n
Cc1ccccc1C(=O)NC(=S)Nc1ccc(Oc2ccc(Cl)cc2)cc1	n	3.2µM	n	11µM	n	n
CCOc1ccc(C(=O)NCCc2ccccc2)cc1	u	8.91µM	n	8.91µM	n	u
COC(=O)c1c(-c2ccsc2)sc2ccc(-c3cc(OC)c(OC)c(OC)c3)cc12	n	x	n[9.22 µM]	x	n	n
Cc1nc(CC(=O)Nc2nccs2)cs1	n	n	n	n	n	n
FC(F)(F)c1cnc(NNC(=S)Nc2ccccc2Cl)c(Cl)c1	n	u	n	10µM	n	u
CC(CC(=O)NNC(=O)c1cccc(Cl)c1)c1ccccc1 (centres undefined)	n	n	n	n	n	n
O=c1cc(CN2CCN(C/C=C/c3ccccc3)CC2)c2cc(O)c(-c3ccccc3)cc2o1	n	n	18.4µM	n	n	n
NC(=O)COC(=O)c1c2c(nc3ccccc13)CCCC2	n	n	n	n	n	n
CCCn1c(CNC(=O)c2ccccc2)nc2ccccc21	n	10µM	n	n	n	n
O=C(Nc1ccccc1Cl)C1CCCN1C(=O)OCc1ccccc1 (centres undefined)	n	n	u	n	n	n
O=C1NC(CCc2ccccc2)C(=O)N1CCOc1ccccc1 (centres undefined)	n	u	n	n	6.5µM	u
CCc1ccccc1NC(=S)NCc1cccn1C	n	13µM	n	11µM	n	n
CCOc1ncccc1C(=O)OCC(=O)NC(=O)c1ccccc1	n	x	n	x	n	n
Cc1ccc(/C=N/NC(=O)c2cccc(S(=O)(=O)Nc3ccccc3Cl)c2)s1	n	7.08µM	n	5.01µM	n	n
CN(CC(=O)Nc1ccccc1Br)C(=O)CCc1nc2ccccc2c(=O)[nH]1	n	x	n	x	n	n
CCOC(=O)c1cnc2c(C)cc(Cl)cc2c1NCCCN1CCOCC1	n	x	n	x	23.1µM	n
O=[N+]([O-])c1ccccc1-c1ccc(CN2CCN(c3ccccc3)CC2)o1	n	n	n	n	n	n
CN(CC(=O)Nc1ccc(N2CCOCC2)cc1)Cc1c(O)ccc2ccccc12	n	1.8µM	n	n	n	u
S=C(Nc1ccccc1Cl)N1CCOCC1	n	n	n	u	n	n
Cn1c(COc2ccc(Cl)cc2)nnc1SCC(=O)Nc1ccc2c(c1)CCC2	n	n	n	n	n	n
SMILES	Giardia killer	RORg inh	SW480 rerep	Gal4-VP16 FLuc	MCF10A rereplic	BCR signal inh
C1=C(c2ccc(-c3ccccc3)cc2)Nc2ncnn2C1c1ccco1 (centres undefined)	n	11µM	n	u	n	u
CCCC1CC(CCc2ccccc2)OS(=O)(=O)N1 (centres undefined)	n	n	n	n	u	n
CC(=O)OCCCNc1cc(Sc2nc3ccccc3s2)c2nonc2c1[N+](=O)[O-]	n	3.5µM	n	5µM	u	n
O=C(c1c(F)cccc1F)N1CCN(c2cccc(C(F)(F)F)c2)CC1	n	u	n	18µM	n	n
COCCNc1oc(-c2ccccc2Cl)nc1S(=O)(=O)c1ccc(C)cc1	n	x	n	x	n	n
O=C(CCNS(=O)(=O)c1ccc(Cl)cc1)N1CCN(c2ncccn2)CC1	n	x	n	x	n	n
COc1cc(/C=C/C(=O)N2CCC=CC2=O)cc(OC)c1OC	n	3.5µM	u	7.9µM	8.2µM	u
CN1CCN(NC(=O)c2cccc(S(=O)(=O)N3CCCCCC3)c2)CC1	n	n	n	n	n	n
O=C1OC(NC(=O)c2ccccc2)C(n2cc(CO)nn2)=C1Cl (centres undefined)	n	u	u	u	n	n
